# Test results published in PubChem BioAssay.
# Calls of active or inactive are those of the source. Cut-off read from the data, not from the text of the source: active = inhibition above about 42%; inactive = the rest.
# Target: Nuclear receptor subfamily 5 group A member 2 (Homo sapiens) (UniProt O00482)
# Assay: NR5A2 activity suppression in reporter cells – cell-based, luminescence, confirmation (AID 651613);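 note: HEK293T cells co-transfected with LRH-1 and StAR promoter luciferase reporter; 0% = vehicle wells and 100% = parental cells lacking receptor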
# Details: cell-based LRH-1 luciferase reporter, inverse agonism; at 3.6 µM; active compounds read high
# Nuclear receptor subfamily 5 group A member 2 (Homo sapiens), sequence (O00482 whole entry, looked up): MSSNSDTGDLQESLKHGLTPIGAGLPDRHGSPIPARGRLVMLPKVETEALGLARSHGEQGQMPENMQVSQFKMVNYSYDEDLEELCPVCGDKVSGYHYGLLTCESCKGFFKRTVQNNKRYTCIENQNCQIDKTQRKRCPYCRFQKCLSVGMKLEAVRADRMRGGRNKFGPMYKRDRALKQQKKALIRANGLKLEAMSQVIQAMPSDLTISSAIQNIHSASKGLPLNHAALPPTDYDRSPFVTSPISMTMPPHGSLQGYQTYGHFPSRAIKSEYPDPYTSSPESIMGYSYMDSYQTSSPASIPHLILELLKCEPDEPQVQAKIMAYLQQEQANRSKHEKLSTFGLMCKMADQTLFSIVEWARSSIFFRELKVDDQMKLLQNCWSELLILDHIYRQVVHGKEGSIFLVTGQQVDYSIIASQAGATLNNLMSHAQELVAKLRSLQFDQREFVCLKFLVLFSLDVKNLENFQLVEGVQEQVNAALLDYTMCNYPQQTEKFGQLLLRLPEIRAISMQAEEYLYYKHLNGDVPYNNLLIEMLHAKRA
row,SMILES,inhibition
1,CCOc1cc2c(cc1OCC)C(c1ccc(OC)cc1)N(c1ccccc1)C(=O)C2 (centres undefined),3.16% (inactive)
2,O=[N+]([O-])c1cnccc1Nc1cccc(F)c1,62.3% (active)
3,CN(C)CCNC(=O)c1cccc2nc3cccc(F)c3nc12,81.5% (active)
4,Cc1ccccc1C(=O)N1CCN(c2ccc(NC(=O)c3ccc([N+](=O)[O-])o3)cc2)CC1,64.4% (active)
5,CCOCC(=O)Nc1ccc(S(=O)(=O)NCCc2ccccc2)cc1,48.3% (active)
6,O=C(Nc1nnc(C2=COCCO2)o1)c1ccc([N+](=O)[O-])s1,49.4% (active)
7,Cc1cc(C)c(SCCc2ccncc2)c(C)c1,63.7% (active)
8,CCN1C(=O)c2cccc3c(NC(=O)c4ccc(S(=O)(=O)N(C)C)cc4)ccc1c23,47.9% (active)
9,COc1ccc(C2=Nn3c(nnc3-c3ccccc3OC)SC2)cc1OCC1CC1,60.4% (active)
10,Cc1ccc2cccc(OCC(=O)NCCC3=CCCCC3)c2n1,61.1% (active)
11,COc1ccc(NC(=O)COC(=O)Cc2c[nH]c3ccccc23)cc1Cl,40.9% (inactive)
12,COc1cc2c(cc1OC)CN(C(=O)CN1CCN(S(=O)(=O)c3ccc(C)c(C)c3)CC1)CC2,49.3% (active)
13,Nc1ccc(Nc2ccncc2[N+](=O)[O-])cc1,65.6% (active)
14,Cc1ccc(NC(=O)CSc2nnc([C@@H]3CCCN3C(=O)OC(C)(C)C)o2)c(C)c1,58% (active)
15,O=C(NCC1CCCO1)c1ccc(NC(=O)c2cccc([N+](=O)[O-])c2)cc1 (centres undefined),56.2% (active)
16,O=C(c1ccccc1)c1ccc2nc(N3CCN(C(=O)c4ccco4)CC3)c3nncn3c2c1,43% (active)
17,O=C(c1c(F)c(F)c(F)c(F)c1F)N1CCN(c2cccc(C(F)(F)F)c2)CC1,49.5% (active)
18,Cc1ccc2c(c1)N(C)/C(=C/c1cccc[n+]1C)S2,61.8% (active)
19,Cc1ccc(SCC(=O)Nc2ccc(N3CCOCC3)cc2)cc1C,51.6% (active)
20,COc1ccc(CCn2c(C)cc(C(=O)COC(=O)c3ccc(O)cc3O)c2C)cc1,41.5% (active)
21,CC(NC(=O)c1ccco1)C(c1cccs1)N1CCN(c2ccccc2)CC1 (centres undefined),34.9% (inactive)
22,Cc1cccc(-n2ncc3c2CCCC3NC(=O)C2(C(N)=O)CC2)c1C (centres undefined),55% (active)
23,Oc1ccc2ccccc2c1C=NCc1ccccc1,15.3% (inactive)
24,COc1cc(C(=O)Nc2sc3c(c2C#N)CCN(C(C)=O)C3)cc(OC)c1OC,66.3% (active)
